For eight compounds, Potency and activity, negative = cell killing results are on record in PubChem BioAssay (NCATS).

The subject of one assay is MKL-1. Description: qHTS assay to identify novel small-molecules to repurpose for Merkel cell carcinoma treatment (AID 1296009). Also: nearly all actives have a fitted effect of over 60% in size. The settings on record: MCC and control cell lines, CellTiter-Glo viability, 72 h; series mostly up to 46 µM. Put shortly: (§1)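 Cell viability measured by CellTiter-Glo following 72 hr compound treatment at 37 degree celsius, with NPC and MIPE libraries tested in 8- and 11-point concentration series.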

Another assay has as its system MKL-2. The description is as above. To be noted: MCC and control cell lines, CellTiter-Glo viability, 72 h; series mostly up to 46 µM. Summed up: as §1
A further assay deals with UISO. Described as above. To be noted: MCC and control cell lines, CellTiter-Glo viability, 72 h; series mostly up to 46 µM. Put shortly:
as §1

The next assay deals with WaGa. Described as above. The settings on record: MCC and control cell lines, CellTiter-Glo viability, 72 h; series mostly up to 46 µM. Summed up:
as §1
In general terms: ATP-based viability assays read luminescence as a measure of living cells.

For the next assay, the system named is C33A. The assay is described as follows: Primary qHTS to identify gynecologic anti-cancer compounds using libraries of approved drugs and bioactive compounds (AID 1345084). Also: nearly all actives have a fitted effect of over 55% in size. To be noted: Gynecologic cancer cell panel viability, ATPlite luminescence, 48 h; series mostly up to 57.5 µM. Summed up: (§2)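 ATP-based viability (ATPlite), 1,000 cells/well, 16 h pre-incubation, 48 h compound at 37 C, 5% CO2, 15 min RT before read.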
(In general: Quantitative high-throughput screening tests each substance at several concentrations.)

The next assay has as its system CASKI. Described as above. To be noted: Gynecologic cancer cell panel viability, ATPlite luminescence, 48 h; series mostly up to 57.5 µM. Put shortly:
as §2

A further assay deals with Es-2. The description is as above. The settings on record: Gynecologic cancer cell panel viability, ATPlite luminescence, 48 h; series mostly up to 57.5 µM. Summed up: as §2
For a further assay, the system named is HeLa. Described as above. The settings on record: Gynecologic cancer cell panel viability, ATPlite luminescence, 48 h; series mostly up to 57.5 µM. Summed up: as §2
Another assay concerns Hek293T. The description is as above. To be noted: Gynecologic cancer cell panel viability, ATPlite luminescence, 48 h, control line for the selectivity index; series mostly up to 57.5 µM. Summed up: as §2
The next assay relates to JEG-3. The assay is described as above. To be noted: Gynecologic cancer cell panel viability, ATPlite luminescence, 48 h; series mostly up to 57.5 µM. Put shortly:
as §2

The subject of a further assay is OV90. Described as above. The settings on record: Gynecologic cancer cell panel viability, ATPlite luminescence, 48 h; series mostly up to 57.5 µM. Summed up: as §2
For a further assay, the system named is SKOV3. Described as above. To be noted: Gynecologic cancer cell panel viability, ATPlite luminescence, 48 h; series mostly up to 57.5 µM. Summed up:
as §2

In a further assay the test system is Tov-21-G. The description is as above. The settings on record: Gynecologic cancer cell panel viability, ATPlite luminescence, 48 h; series mostly up to 57.5 µM. Put shortly:
as §2

Another assay has as its system Tov112D. The description is as above. The settings on record: Gynecologic cancer cell panel viability, ATPlite luminescence, 48 h; series mostly up to 57.5 µM. Put shortly: as §2
Assay [1] is described as follows: Drug repurposing screens with cells derived from glioblastoma tumor samples (AID 1345199). Also: nearly all actives have a fitted effect of over 40% in size. As to activity, negative = cell killing: % is scaled to controls: 0 for no effect and ±100 for the full control effect. To be noted: GBM patient neurospheres viability, ATP luminescence, 48 h. Put shortly:
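Primary testing used CD133+ neurospheres from four GBM patients, seven concentrations, 48 h exposure and ATP-based viability; confirmation added three slower-growing patient lines.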

For another assay, the system named is PA-1. Description: Primary qHTS to identify gynecologic anti-cancer compounds using libraries of approved drugs and bioactive compounds (AID 1345084). Also: nearly all actives have a fitted effect of over 55% in size. The settings on record: Gynecologic cancer cell panel viability, ATPlite luminescence, 48 h; series mostly up to 57.5 µM. Put shortly: as §2
The nature of assay [2]: qHTS assay to identify inhibitors of the type 1 interferon - major histocompatibility complex class I in skeletal muscle: Counter screen cell viability and HiBit confirmation (AID 1347412). Also: nearly all actives have a fitted effect of over 60% in size. To be noted: iHSKM muscle cells + IFN-b, HiBiT or CellTiter-Glo, 24 h. Summed up:
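After 24 h with human IFN-beta (4 ng/ml) and compound titrations (top 46 uM final, 1:3, 12 points), HLA-B HiBit myoblasts were lysed for either Nano-Glo HiBiT luminescence or CellTiter Glo viability on paired plates.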

Another assay concerns CAOV3. The assay is described as follows: Primary qHTS to identify gynecologic anti-cancer compounds using libraries of approved drugs and bioactive compounds (AID 1345084). Also: nearly all actives have a fitted effect of over 55% in size. To be noted: Gynecologic cancer cell panel viability, ATPlite luminescence, 48 h; series mostly up to 57.5 µM. Summed up: as §2
Setting [3] is: at 45.9 µM (top of the series), tumour line B.
Setting [4] is: at 45.9 µM (top of the series), tumour line D.
Where [5] appears, read: at 46.1 µM (top of the series), tumour line C.
The mark [6] stands for this setting: at 46 µM (top of the series), tumour line A.

Results filed as inconclusive are left out. Unmarked numbers belong to inactive results. The source made the active and inactive calls. Calls follow the shape of the dose curve; as a rule, active = well fitted curve in the direction sought with a large enough effect; inconclusive = small, poorly fitted or top-dose-only effect, or another doubt; inactive = no such curve, though single readings can be large; an effect the other way counts as inactive or inconclusive.
Potency is read from the fitted curve at half-maximal effect.

For `CCn1cc(C(=O)O)c(=O)c2ccc(C)nc21`, the Potency entry in the assay on MKL-1, in the assay on MKL-2, in the assay with UISO, in the assay on WaGa, in the assay on C33A and with CASKI was “inactive” throughout. Besides, the Potency entry in the assay on Es-2, in the assay with HeLa, with Hek293T, with JEG-3, in the assay on OV90 and in the assay on SKOV3 was “inactive” in each case. In addition, the Potency result with Tov-21-G and with Tov112D was “inactive” throughout. The activity, negative = cell killing in assay [1] (setting [3]) is -0.634%; in assay [1] (setting [4]) it was -3.73%; in assay [1] (setting [5]), -15.1%.

With `CCN1CCC[C@H]1CNC(=O)c1cc(S(N)(=O)=O)ccc1OC`, the Potency entry with MKL-1, in the assay on MKL-2, with UISO, with WaGa, in the assay with C33A and in the assay on CASKI was “inactive” in each case. In addition, the Potency entry in the assay with Es-2, in the assay on HeLa, in the assay with Hek293T, in the assay on JEG-3, in the assay on OV90 and in the assay with PA-1 was “inactive” in each case. In addition, the Potency entry with SKOV3, in the assay on Tov-21-G and in the assay on Tov112D was “inactive” each time. The activity, negative = cell killing was 0.712% in [1] (setting [3]), -10.3% in assay [1] (setting [4]), -29.7% in assay [1] (setting [6]) and 1.29% in assay [1] (setting [5]).

For the compound `CN1[C@@H]2CCC[C@@H]1CC(NC(=O)c1nn(C)c3ccccc13)C2` (stereo partly drawn), the Potency result in the assay on MKL-1, with MKL-2, in the assay on UISO and with WaGa was “inactive” in each case. The activity, negative = cell killing in assay [1] (setting [3]) is 0.357%; in assay [1] (setting [4]) it was 2.65%; in assay [1] (setting [5]), -11.6%. In addition, the Potency in assay [1] (tumour line A) was 12.6 µM (active).

Turning to `CN1CCN(CCOc2cc(OC3CCOCC3)c3c(Nc4c(Cl)ccc5c4OCO5)ncnc3c2)CC1`, the Potency entry with MKL-1, in the assay with MKL-2, with UISO, in the assay on WaGa, in the assay on Es-2 and in the assay on HeLa was “inactive” in each case. The Potency entry with Hek293T, with JEG-3 and in the assay with Tov112D was “inactive” throughout. Further, the Potency is 3.55 µM (active) in the assay on SKOV3 and 2.24 µM (active) with Tov-21-G.

As for `O=C1c2ccccc2-[n+]2ccc3c([nH]c4ccccc43)c21`, the Potency in the assay on MKL-1 was 1.05 µM (active); with MKL-2, 3.32 µM (active); in the assay on UISO, 0.662 µM (active); in the assay on WaGa, 2.35 µM (active); in assay [2] (HiBiT) it was 1.57 µM (active); in assay [2] (Viability), 2.22 µM (active).

With `COc1ccc2c(Oc3ccc(NC(=O)c4c(C)n(CC(C)(C)O)n(-c5ccccc5)c4=O)nc3)ccnc2c1`, the Potency result in the assay with MKL-1, in the assay with MKL-2, with UISO, in the assay on WaGa, with C33A and with CAOV3 was “inactive” each time. Also, the Potency entry with CASKI, with Es-2, with HeLa, in the assay with Hek293T, in the assay with JEG-3 and in the assay on OV90 was “inactive” throughout. Further, the Potency entry in the assay on Tov112D was “inactive”. Also, the Potency in the assay with PA-1 is 31.6 µM (active).

As to `O=C(O)Cc1cccc2ccccc12`, the Potency entry with MKL-1, with MKL-2, in the assay with UISO, in the assay on WaGa, with C33A and in the assay on CAOV3 was “inactive” in each case. The Potency result in the assay with CASKI, in the assay with Es-2, in the assay with HeLa, with Hek293T, in the assay with JEG-3 and with OV90 was “inactive” throughout. Moreover, the Potency result with PA-1, in the assay with SKOV3, in the assay with Tov-21-G and in the assay on Tov112D was “inactive” each time. The activity, negative = cell killing was -11.6% in assay [1] (setting [3]); 18.7% in assay [1] (setting [4]); -19.6% in assay [1] (setting [6]); -6.29% in assay [1] (setting [5]); -29.8% in [1] (at 91.6 µM (top of the series), tumour line A); 9.54% in [1] (at 91.6 µM (top of the series), tumour line B). Moreover, the activity, negative = cell killing in assay [1] (at 91.6 µM (top of the series), tumour line D) was -15.1%; in assay [1] (at 99.2 µM (top of the series), tumour line C), 10.5%.

On to `CN(C)c1cc(NC(=O)CNC(C)(C)C)c(O)c2c1C[C@@H]1C[C@H]3[C@H](N(C)C)C(=O)C(C(N)=O)=C(O)[C@@]3(O)C(=O)C1=C2O`, for which the Potency entry with MKL-1, in the assay on MKL-2, in the assay on UISO, in the assay with WaGa, in the assay with C33A and in the assay with CASKI was “inactive” each time. Further, the Potency result in the assay on Es-2, in the assay with HeLa, with Hek293T, in the assay on JEG-3, in the assay on OV90 and with PA-1 was “inactive” each time. Besides, the Potency result in the assay with SKOV3, with Tov-21-G and in the assay on Tov112D was “inactive” in each case. Further, the activity, negative = cell killing is 8.46% in assay [1] (setting [3]), 6.87% in assay [1] (setting [4]), -27.8% in assay [1] (setting [6]) and 0.651% in assay [1] (setting [5]).
